Assay results reported in the supplement of paper PMC6089552.
The whole screen tested about 3,200 compounds, of which about 300 (9.4%) showed activity. What follows is part of a selection rich in actives, with near analogues and random picks from the rest.

Tested on: A673/TR/shEF
Experiment: cell viability (LOESS-normalised, relative to median of negative controls) (log2 ratio); higher = more viable cells (less compound effect), active = hit call of the paper (over 3 MAD below the median)
Conditions: treatment time: 72 h
Outline: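 Viability of A673/TR/shEF Ewing sarcoma cells was determined by CellTiter-Glo luminescence. The cells, at 1,500 per well in 384-well plates, were grown with or without doxycycline from 24 h before compound addition to switch on EWS-FLI1 shRNA knockdown, then exposed for three days to library compounds at two or more concentrations or to DMSO controls. Signals were LOESS-corrected plate by plate, normalised to the negative-control median and log2-transformed.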

[1] = 0.25 µM, library screen: screen1, EWS-FLI1 expression: high (no doxycycline)
[2] = 0.25 µM, library screen: screen1, EWS-FLI1 expression: low (doxycycline-induced shRNA knockdown)
[3] = 2.5 µM, library screen: screen1, EWS-FLI1 expression: high (no doxycycline)
[4] = 2.5 µM, library screen: screen1, EWS-FLI1 expression: low (doxycycline-induced shRNA knockdown)
[5] = 0.025 µM, library screen: screen1, EWS-FLI1 expression: high (no doxycycline)
[6] = 0.025 µM, library screen: screen1, EWS-FLI1 expression: low (doxycycline-induced shRNA knockdown)
[7] = 25 µM, library screen: screen1, EWS-FLI1 expression: high (no doxycycline)
[8] = 25 µM, library screen: screen1, EWS-FLI1 expression: low (doxycycline-induced shRNA knockdown)
[9] = 0.25 µM, library screen: screen2, EWS-FLI1 expression: high (no doxycycline)
[10] = 0.25 µM, library screen: screen2, EWS-FLI1 expression: low (doxycycline-induced shRNA knockdown)
[11] = 2.5 µM, library screen: screen2, EWS-FLI1 expression: high (no doxycycline)
[12] = 2.5 µM, library screen: screen2, EWS-FLI1 expression: low (doxycycline-induced shRNA knockdown)
[13] = 0.103 µM, library screen: screen3, EWS-FLI1 expression: high (no doxycycline)
[14] = 0.103 µM, library screen: screen3, EWS-FLI1 expression: low (doxycycline-induced shRNA knockdown)
[15] = 0.308 µM, library screen: screen3, EWS-FLI1 expression: high (no doxycycline)
[16] = 0.308 µM, library screen: screen3, EWS-FLI1 expression: low (doxycycline-induced shRNA knockdown)
[17] = 0.926 µM, library screen: screen3, EWS-FLI1 expression: high (no doxycycline)
[18] = 0.926 µM, library screen: screen3, EWS-FLI1 expression: low (doxycycline-induced shRNA knockdown)
[19] = 2.8 µM, library screen: screen3, EWS-FLI1 expression: high (no doxycycline)
[20] = 2.8 µM, library screen: screen3, EWS-FLI1 expression: low (doxycycline-induced shRNA knockdown)
[21] = 8.3 µM, library screen: screen3, EWS-FLI1 expression: high (no doxycycline)
[22] = 8.3 µM, library screen: screen3, EWS-FLI1 expression: low (doxycycline-induced shRNA knockdown)
[23] = 25 µM, library screen: screen3, EWS-FLI1 expression: high (no doxycycline)
[24] = 25 µM, library screen: screen3, EWS-FLI1 expression: low (doxycycline-induced shRNA knockdown)

Measured: cell viability (log2)

O=c1cccc2c([C@H]3Oc4cc(O)cc(O)c4C[C@H]3O)cc(O)c(O)c2c1O
inactive: [1] 0.06 | [2] 0.00163 | [3] 0.108 | [4] 0.0999

N#C/C(=C\c1cc(Cl)cc(Cl)c1)c1cccnc1
inactive: [5] 0.0512 | [6] 0.0254 | [1] 0.126 | [2] 0.0849 | [3] 0.0839 | [4] 0.0837 | [7] -0.0133 | [8] 0.21

CC(C)c1ccc2c(c1)CC[C@@]1(C)[C@](C)(C(N)=O)CCC[C@]21C
inactive: [1] 0.0259 | [2] 0.0473 | [3] 0.108 | [4] 0.0563

CC(=O)O[C@H]1CC[C@@]2(C)C(CC[C@]3(C)C2CC=C2C4CC(C)(C)CC[C@]4(C)CCC23C)C1(C)C (stereo partly drawn)
inactive: [1] 0.05 | [2] 0.112 | [3] 0.0854 | [4] 0.111

COc1ccc(OC)c(CN2CCN(Cc3cc(OC)c(OC)cc3OC)CC2)c1
active: [1] -0.103
inactive: [2] 0.113 | [3] 0.0261 | [4] -0.0111

COc1ccc(OC)c(CN2CCN(Cc3ccc(OC)c(OC)c3)CC2)c1
inactive: [1] 0.114 | [2] 0.0365 | [3] 0.174 | [4] 0.0479

COc1ccc(OC)c(CN2CCN(Cc3ccccc3OC)CC2)c1
inactive: [1] 0.101 | [2] 0.0584 | [3] 0.0952 | [4] 0.0149

COc1ccc(CN2CCN(Cc3ccc(OC)c(OC)c3OC)CC2)c(OC)c1
inactive: [1] 0.0664 | [2] 0.0443 | [3] 0.0638 | [4] 0.0995

Cc1ccc(S(=O)(=O)N[C@@H](Cc2ccccc2)C(=O)CCl)cc1
inactive: [9] 0.00163 | [10] 0.0223 | [11] 0.0887 | [12] 0.111

O=C(N[C@@H](Cc1ccccc1)C(=O)CCl)OCc1ccccc1
active: [11] -0.218
inactive: [9] 0.163 | [10] 0.156 | [12] 0.0216

CC(C)[C@H](NC(=O)OCc1ccccc1)C(=O)N[C@H](C=O)Cc1ccccc1
inactive: [9] 0.0586 | [10] 0.0917 | [11] 0.108 | [12] 0.155

C[N+]1(C)[C@@H]2CC(OC(=O)C(O)(c3cccs3)c3cccs3)C[C@H]1[C@@H]1O[C@@H]12 (stereo partly drawn)
inactive: [13] -0.0419 | [14] -0.0363 | [15] -0.000855 | [16] 0.0413 | [17] 0.0247 | [18] 0.0262 | [19] 0.0531 | [20] 0.0434 | [21] 0.0573 | [22] 0.11 | [23] 0.0805 | [24] 0.115

Cc1occc(=O)c1C=CO
inactive: [1] 0.064 | [2] 0.0191 | [3] 0.188 | [4] 0.0363

CC1(C)S[C@@H]2[C@H](NC(=O)[C@H](N)c3ccccc3)C(=O)N2[C@H]1C(=O)O
inactive: [1] 0.0882 | [2] 0.14 | [3] 0.142 | [4] 0.206

CC1(C)S[C@@H]2[C@H](NC(=O)[C@H](N)c3ccc(O)cc3)C(=O)N2[C@H]1C(=O)O
inactive: [13] 0.0884 | [14] 0.104 | [1] 0.0883 | [2] 0.0656 | [15] -0.0334 | [16] 0.0742 | [17] 0.0733 | [18] 0.103 | [3] 0.14 | [4] 0.178 | [19] -0.017 | [20] 0.0291 | [21] 0.0293 | [22] 0.106 | [24] -0.0237
active: [23] -0.676

CC1(C)S[C@@H]2[C@H](NC(=O)C(C(=O)O)c3ccccc3)C(=O)N2[C@H]1C(=O)O (stereo partly drawn)
inactive: [1] 0.137 | [2] 0.0878 | [3] 0.243 | [4] 0.131

CC(=O)N1CCC[C@H]1C(=O)O
inactive: [1] 0.138 | [2] 0.0212 | [3] 0.184 | [4] 0.0486

C=C1c2cc(OC)ccc2NC(=O)N1c1ccccc1
inactive: [1] 0.0622 | [2] 0.09 | [3] 0.104 | [4] 0.0838

CC(C)NC[C@H](O)c1ccc(O)c(O)c1
inactive: [9] 0.15 | [10] 0.0965 | [11] 0.0541 | [12] 0.0273

COC(=O)C[C@H]1C(C)(C)[C@@H](OC(C)=O)[C@@H]2CC3=C4CC(=O)O[C@@H](c5ccoc5)[C@]4(C)CC[C@@H]3[C@@]1(C)C2=O
inactive: [1] 0.0358 | [2] 0.0144 | [3] 0.0778 | [4] 0.108

COc1cc(/C=C/CO)ccc1O
inactive: [1] 0.0482 | [2] 0.111 | [3] 0.0791 | [4] 0.0869

Oc1cc(O)cc(/C=C/c2ccc(O)c(O)c2)c1
inactive: [5] 0.0929 | [6] 0.00184 | [1] 0.117 | [2] 0.0696 | [9] -0.0238 | [10] 0.0864 | [3] 0.0516 | [4] 0.151 | [11] 0.187 | [12] 0.0106 | [8] 0.162
active: [7] -0.42

Oc1ccc(/C=C/c2cc(O)cc(O)c2)cc1
inactive: [13] 0.0131 | [14] 0.0367 | [1] 0.0839 | [2] 0.0347 | [15] -0.0479 | [16] 0.0776 | [17] 0.0102 | [18] 0.0306 | [3] 0.127 | [4] 0.2 | [19] -0.00513 | [20] 0.017 | [21] -0.0335 | [22] 0.0785 | [24] 0.0525
active: [9] -1.5 | [10] -1.81 | [11] -2.99 | [12] -3.07 | [23] -0.23

COc1cc(O)cc(/C=C/c2ccccc2)c1
inactive: [1] 0.0443 | [2] 0.0713 | [3] 0.167 | [4] 0.125

O=c1cc(O)cc(/C=C/c2ccc(O)c(O)c2)o1
inactive: [9] 0.159 | [10] 0.05 | [11] 0.0405 | [12] 0.104

Oc1cc(O)cc(/C=C/c2ccccc2)c1
inactive: [1] 0.0674 | [2] 0.00318 | [3] 0.07 | [4] 0.0614

C=C1CC/C=C(/C)CC[C@@H]2[C@@H]1CC2(C)C
inactive: [1] 0.102 | [2] 0.0257 | [3] 0.165 | [4] 0.118

CC1(C)CC[C@]2(C(=O)O)[C@H](O)C[C@]3(C)C(=CC[C@@H]4[C@@]5(C)CC[C@H](O)C(C)(C)[C@@H]5CC[C@]43C)[C@@H]2C1
inactive: [1] 0.0739 | [2] 0.0342 | [3] 0.0945 | [4] 0.121

CC1(C)C(=O)CCC2(C)C1CC(O)C1(C)C2CCC2(C)C(c3ccoc3)OC(=O)C3OC321 (stereo not drawn)
inactive: [1] 0.0271 | [2] -0.0613 | [3] 0.1 | [4] -0.017

NC(N)=NCCSSCCN=C(N)N
inactive: [9] 0.208 | [10] 0.0937 | [11] 0.0577 | [12] 0.063

O=c1cccc2ccc(O)c(O)c2c1O
inactive: [1] 0.0319 | [2] -0.0442 | [3] 0.142 | [4] -0.0155

COc1ccc(CN2CCN(Cc3cc(OC)c(OC)c(OC)c3)CC2)cc1
inactive: [1] 0.174 | [2] 0.0733 | [3] 0.142 | [4] -0.0868

COc1cc(Cc2cnc(N)nc2N)cc(OC)c1OC
active: [9] -0.215 | [10] -0.0762 | [11] -1.67 | [12] -2.59
inactive: [1] 0.149 | [2] 0.184 | [3] 0.204 | [4] 0.321

COc1cc(O)cc(OC)c1OC
inactive: [1] 0.0343 | [2] 0.0156 | [3] 0.173 | [4] 0.0956

COc1ccc(-c2coc3cc(OC)cc(O)c3c2=O)cc1
inactive: [1] 0.0141 | [2] 0.0676 | [3] 0.102 | [4] 0.184

COc1cc(CN2CCN(Cc3ccco3)CC2)cc(OC)c1
inactive: [1] -0.0146 | [2] 0.0935 | [3] 0.0118 | [4] 0.0977

CCCS(=O)(=O)Nc1ccc(F)c(C(=O)c2c[nH]c3ncc(-c4ccc(Cl)cc4)cc23)c1F
inactive: [13] 0.0151 | [14] 0.0756 | [15] -0.0936 | [16] 0.103 | [17] -0.131 | [18] 0.105 | [19] -0.159 | [20] 0.126 | [21] -0.177 | [22] 0.106 | [24] 0.0931
active: [23] -0.179

COc1c(Cl)c(C)c2c(c1Cl)OC(=O)c1c(C)c(Cl)c(O)c(Cl)c1O2
inactive: [1] 0.0361 | [2] 0.0285 | [3] 0.0998 | [4] 0.0885

CC1CN(S(=O)(=O)c2cccc3cnccc23)CCN1 (stereo not drawn)
inactive: [9] 0.246 | [10] 0.094 | [11] 0.214 | [12] 0.111

CN([C@@H](Cc1ccc(OS(=O)(=O)c2cccc3cnccc23)cc1)C(=O)N1CCN(c2ccccc2)CC1)S(=O)(=O)c1cccc2cnccc12
inactive: [5] 0.267 | [6] 0.00847 | [1] 0.23 | [2] -0.0263 | [9] 0.0748 | [10] 0.07 | [4] 0.0275 | [11] 0.166 | [12] -0.012 | [8] 0.00423
active: [3] -0.171 | [7] -0.315
